# Assay results from PubChem BioAssay (NCATS).
# Where “and” joins values, the source holds several entries; their conditions need not be identical. Equal entries are not always repeated. Inconclusive results are not listed. Where a call stands in place of a potency, no number is given. Values without a mark were called inactive. Calls of active or inactive are those of the source. Calls come from the whole dose curve; as a rule, active = well fitted inhibition curve with a large enough effect; inconclusive = small, poorly fitted or top-dose-only effect; inactive = flat fitted curve, though single readings scatter.
# Tests used:
# [1] = tested on: P93_24; assay: qHTS profiling for inhibitors of Plasmodium falciparum proliferation (AID 504749); settings: P. falciparum in erythrocytes, SYBR Green DNA, 72 h; series mostly up to 28.7 µM
# In short: (§1)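 In a 72 h erythrocytic culture (37 C, humidified, 5% CO2) at 2.5% hematocrit and 0.3% starting parasitemia, compounds were tested; SYBR Green I in detergent lysis buffer stained parasite DNA overnight.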
# [2] = tested on: P94_40; assay: as above; settings: P. falciparum in erythrocytes, SYBR Green DNA, 72 h; series mostly up to 28.7 µM
# In short: as §1
# [3] = tested on: PAD; assay: as above; settings: P. falciparum in erythrocytes, SYBR Green DNA, 72 h; series mostly up to 28.7 µM
# In short: as §1
# [4] = tested on: PC15; assay: as above; settings: P. falciparum in erythrocytes, SYBR Green DNA, 72 h; series mostly up to 28.7 µM
# In short: as §1
# [5] = tested on: PC26; assay: as above; settings: P. falciparum in erythrocytes, SYBR Green DNA, 72 h; series mostly up to 28.7 µM
# In short: as §1
# [6] = tested on: PC49; assay: as above; settings: P. falciparum in erythrocytes, SYBR Green DNA, 72 h; series mostly up to 28.7 µM
# In short: as §1
# [7] = tested on: SC27B; assay: as above; settings: P. falciparum in erythrocytes, SYBR Green DNA, 72 h; series mostly up to 28.7 µM
# In short: as §1
# [8] = tested on: TAB109; assay: as above; settings: P. falciparum in erythrocytes, SYBR Green DNA, 72 h; series mostly up to 28.7 µM
# In short: as §1
# [9] = tested on: TAB113; assay: as above; settings: P. falciparum in erythrocytes, SYBR Green DNA, 72 h; series mostly up to 28.7 µM
# In short: as §1
# [10] = tested on: TAB165; assay: as above; settings: P. falciparum in erythrocytes, SYBR Green DNA, 72 h; series mostly up to 28.7 µM
# In short: as §1
# [11] = tested on: W2; assay: as above; settings: P. falciparum in erythrocytes, SYBR Green DNA, 72 h; series mostly up to 28.7 µM
# In short: as §1
# [12] = tested on: CRL-7250; assay: Cytotoxic Profiling of Annotated Libraries Using Quantitative High-Throughput Screening (AID 1296008); settings: Five cell lines viability, CellTiter-Glo ATP luminescence, 48-72 h; max response: stronger effect = lower value
# In short: (§2)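 Cytotoxicity was measured as CellTiter-Glo ATP luminescence, read after 10 min at room temperature. Compound treatment of the cells lasted 48 or 72 hr at 37 degrees Celsius in a qHTS format.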
# [13] = tested on: HaCat; assay: as above; settings: Five cell lines viability, CellTiter-Glo ATP luminescence, 48-72 h; max response: stronger effect = lower value
# In short: as §2
# [14] = tested on: KB-3-1; assay: as above; settings: Five cell lines viability, CellTiter-Glo ATP luminescence, 48-72 h; max response: stronger effect = lower value
# In short: as §2
# [15] = tested on: NIH3T3; assay: as above; settings: Five cell lines viability, CellTiter-Glo ATP luminescence, 48-72 h; max response: stronger effect = lower value
# In short: as §2
# [16] = tested on: HACAT; assay: qHTS assay to identify novel small-molecules to repurpose for Merkel cell carcinoma treatment (AID 1296009); settings: MCC and control cell lines, CellTiter-Glo viability, 72 h
# In short: (§3)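 Cell viability measured by CellTiter-Glo following 72 hr compound treatment at 37 degree celsius, with NPC and MIPE libraries tested in 8- and 11-point concentration series.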
# [17] = tested on: HEK293T; assay: as above; settings: MCC and control cell lines, CellTiter-Glo viability, 72 h
# In short: as §3
# [18] = tested on: MCC-13; assay: as above; settings: MCC and control cell lines, CellTiter-Glo viability, 72 h; series mostly up to 46 µM
# In short: as §3
# [19] = tested on: MCC-26; assay: as above; settings: MCC and control cell lines, CellTiter-Glo viability, 72 h; series mostly up to 46 µM
# In short: as §3
# [20] = tested on: HEK293; assay: Cytotoxic Profiling of Annotated Libraries Using Quantitative High-Throughput Screening (AID 1296008); settings: Five cell lines viability, CellTiter-Glo ATP luminescence, 48-72 h; max response: stronger effect = lower value
# In short: as §2
# [21] = at 44.8 µM (top of the series) unless noted
# Note: nearly all actives have a fitted effect of over 60% in size.
# Potency is the fitted concentration of half-maximal effect.
smiles,measurement,setting,value
O=P(O)(O)C(O)(Cc1cccnc1)P(=O)(O)O,Potency,[1],inactive
same,Potency,[2],inactive
same,Potency,[3],inactive
same,Potency,[4],inactive
same,Potency,[5],inactive
same,Potency,[6],inactive
same,Potency,[7],inactive
same,Potency,[8],inactive
same,Potency,[9],inactive
same,Potency,[10],inactive
same,Potency,[11],inactive
same,max response,[12],-3.74% and -13.5% and 3.83%
same,max response,[13],-18.6%
same,outcome,[13],inactive
same,max response,[14],16.5% and 4.21% and 6.74%
same,max response,[15],-4.1% and 0.573%
same,outcome,[15],inactive
same,outcome,[16]; at 4.96 µM (top of the series),inactive
same,outcome,[16]; at 44.8 µM (top of the series),inactive
same,outcome,[17]; [21],inactive
same,Potency,[18],inactive
same,Potency,[19],inactive
CCOC(=O)[C@H](CCc1ccccc1)N[C@H]1CCc2ccccc2N(CC(=O)O)C1=O,max response,[12],-7.52%
same,Potency,[20],18.7 µM (active)
same,outcome,[13],inactive
same,max response,[14],4.39%
same,outcome,[16]; [21],inactive
same,Potency,[18],inactive
CCN(CC)CCn1c(=O)c(Cc2ccc(OC)cc2)nc2ccccc21,max response,[12],-4.28%
same,max response,[20],-12.9%
same,max response,[13],-7.99%
same,max response,[14],-9.16%
same,outcome,[14],inactive
same,outcome,[15],inactive
same,Potency,[18],inactive
same,Potency,[19],inactive
Nc1nc(=S)c2[nH]cnc2[nH]1,Potency,[12],18.8 µM (active)
same,Potency,[20],3.76 µM (active) and 9.35 µM (active)
same,Potency,[13],1.5 µM (active) and 4.69 µM (active)
same,Potency,[14],5.17 µM (active) and 3.66 µM (active) and 1.32 µM (active)
same,Potency,[15],841 nM (active) and 3.32 µM (active)
same,Potency,[18],4.22 µM (active)
COc1ccc2cc3[n+](cc2c1OC)CCc1cc2c(cc1-3)OCO2,Potency,[1],562 nM (active)
same,Potency,[2],447 nM (active)
same,Potency,[3],1000 nM (active)
same,Potency,[4],2240 nM (active)
same,Potency,[5],1900 nM (active)
same,Potency,[6],2510 nM (active)
same,Potency,[7],1260 nM (active)
same,Potency,[8],631 nM (active)
same,Potency,[9],1000 nM (active)
same,Potency,[10],794 nM (active)
same,Potency,[11],601 nM (active)
same,Potency,[12],1.06 µM (active) and 4.18 µM (active)
same,Potency,[20],1.33 µM (active) and 1.05 µM (active)
same,Potency,[14],20.6 µM (active) and 13.2 µM (active)
same,max response,[15],-15.5% and -8.88%
same,Potency,[18],inactive
O=c1oc2c(O)c(O)cc3c(=O)oc4c(O)c(O)cc1c4c23,Potency,[4],6310 nM (active)
same,Potency,[6],inactive
same,Potency,[10],1410 nM (active)
same,Potency,[11],1900 nM (active)
same,max response,[12],-1.07%
same,outcome,[20],inactive
same,max response,[13],0.0618% and -16.9%
same,max response,[14],-24.2% and 0.262%
same,max response,[15],2.17%
same,outcome,[17]; at 17.4 µM (top of the series),inactive
same,outcome,[17]; at 44.8 µM (top of the series),inactive
same,Potency,[18],inactive
same,Potency,[19],inactive
Cc1noc(NS(=O)(=O)c2ccc(N)cc2)c1C,Potency,[1],inactive
same,Potency,[2],inactive
same,Potency,[3],inactive
same,Potency,[4],inactive
same,Potency,[5],inactive
same,Potency,[6],inactive
same,Potency,[7],inactive
same,Potency,[8],inactive
same,Potency,[9],inactive
same,Potency,[10],inactive
same,max response,[12],4.08% and -1.95%
same,max response,[13],1.98%
same,outcome,[13],inactive
same,max response,[14],-4.11% and 1.03%
same,outcome,[14],inactive
same,max response,[15],-2.78% and -1.88%
same,outcome,[16]; [21],inactive
same,outcome,[17]; [21],inactive
same,Potency,[18],inactive
CCCCS(=N)(=O)CCC(N)C(=O)O (centres undefined),max response,[12],-8.66%
same,max response,[20],-11.7%
same,outcome,[13],inactive
same,max response,[14],-5.13%
same,max response,[15],-0.0148%
same,outcome,[16]; [21],inactive
same,Potency,[19],inactive
COc1cccc(N(C)C(=S)Oc2ccc3c(c2)CCCC3)n1,Potency,[1],inactive
same,Potency,[3],inactive
same,Potency,[4],inactive
same,Potency,[5],inactive
same,Potency,[6],inactive
same,Potency,[7],inactive
same,Potency,[8],inactive
same,outcome,[12],inactive
same,max response,[20],-19.3%
same,outcome,[13],inactive
same,max response,[14],-2.71% and 6.85%
same,max response,[15],2.09%
same,outcome,[16]; [21],inactive
same,Potency,[18],inactive
NC(=O)c1ccc2[nH]ccc2c1,max response,[12],-5.07%
same,max response,[20],-1.44%
same,max response,[13],0.172%
same,max response,[14],5.8%
same,max response,[15],-9.23%
same,Potency,[18],inactive
same,Potency,[19],inactive
O=C(O)C1CCCN(CCC=C(c2ccccc2)c2ccccc2)C1 (centres undefined),outcome,[12],inactive
same,max response,[20],3.73%
same,max response,[13],-1.89%
same,max response,[14],5.05%
same,max response,[15],3.07%
same,Potency,[18],inactive
same,Potency,[19],inactive
O=C(NCC1CN(c2ccc(N3CCOCC3=O)cc2)C(=O)O1)c1ccc(Cl)s1 (centres undefined),outcome,[12],inactive
same,max response,[20],-28.8%
same,outcome,[13],inactive
same,max response,[14],-19.6%
same,max response,[15],3.35%
same,outcome,[15],inactive
same,outcome,[16]; [21],inactive
same,Potency,[18],inactive
same,Potency,[19],inactive
COc1cc2nc(N3CCCN(C)CC3)nc(NC3CCN(Cc4ccccc4)CC3)c2cc1OC,Potency,[12],9.35 µM (active)
same,Potency,[20],6.62 µM (active)
same,Potency,[19],23500 nM (active)
CC[C@H](NC(C)C)[C@H](O)c1ccc(O)c2[nH]c(=O)ccc12,Potency,[1],inactive
same,Potency,[2],inactive
same,Potency,[3],inactive
same,Potency,[4],inactive
same,Potency,[5],inactive
same,Potency,[6],inactive
same,Potency,[7],inactive
same,Potency,[8],inactive
same,Potency,[9],inactive
same,Potency,[10],inactive
same,Potency,[11],inactive
same,max response,[12],0.158% and -0.536%
same,max response,[13],-10.6%
same,outcome,[13],inactive
same,max response,[14],8.39%
same,max response,[15],2.87% and -5.91%
same,outcome,[16]; [21],inactive
same,outcome,[17]; [21],inactive
same,Potency,[18],inactive
same,Potency,[19],inactive
CN(C)c1ccc(C(=C2C=CC(=[N+](C)C)C=C2)c2ccc(N(C)C)cc2)cc1,Potency,[1],316 nM (active)
same,Potency,[2],282 nM (active)
same,Potency,[3],355 nM (active)
same,Potency,[4],708 nM (active)
same,Potency,[5],849 nM (active)
same,Potency,[6],1780 nM (active)
same,Potency,[7],501 nM (active)
same,Potency,[8],224 nM (active)
same,Potency,[9],355 nM (active)
same,Potency,[10],251 nM (active)
same,Potency,[11],120 nM (active)
same,Potency,[12],211 nM (active) and 59 nM (active)
same,Potency,[20],237 nM (active) and 105 nM (active)
same,Potency,[13],1.06 µM (active) and 935 nM (active)
same,Potency,[14],7.31 µM (active) and 93.5 nM (active)
same,Potency,[15],944 nM (active) and 372 nM (active)
same,Potency,[18],750 nM (active) and 743 nM (active)
